# Measurements: the supplement of paper PMC4723716
# System: Plasmodium falciparum NF54 gametocytes
# Assay: viability index relative to DMSO control (fraction); higher = less gametocyte killing
# Details: 12.5 µM, incubation time: 72 h
# Procedure, shortened: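 In 384-well plates, compound at 12.5 µM was incubated for 72 hr at 37°C under low oxygen with P. falciparum NF54 gametocytes of each stage (I–V) at 0.50% gametocytemia and 1.25% hematocrit in 40 µl of serum-containing medium. Staining used 5 µl of 5 µM MitoTracker Red CMXRos for 20 min, then 5 µl was moved into 40 µl of 500 nM dye in serum-free medium and imaged after 30 min. Dividing the gametocyte particle count by the plate mean of solvent-only wells gave the viability index.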
# [1] = gametocyte stage: Stage I viability index
# [2] = gametocyte stage: Stage II viability index
# [3] = gametocyte stage: Stage III viability index
# [4] = gametocyte stage: Stage IV viability index
# [5] = gametocyte stage: Stage V viability index
Structure (SMILES),viability index [1],viability index [2],viability index [3],viability index [4],viability index [5]
Oc1ccccc1CNCC12CC3CC(CC(C3)C1)C2,0.274,0.297,0.638,0.818,0.769
CCn1c(SCC(=O)Nc2cc(C(F)(F)F)ccc2Cl)nc2ccccc2c1=O,0.787,0.953,1.17,1.14,1.03
CCN(Cc1ccccc1)C1CCN(Cc2cc(Br)ccc2O)CC1,0.0376,0.132,0.573,0.617,0.659
CCOC(=O)c1ccc2nc(-c3ccccc3)cc(O)c2c1,0.606,0.719,0.761,0.757,1.12
CCOc1cc2c(cc1OCC)C(c1cc(C)c(O)c(C)c1)NCC2 (stereo not given),0.0111,0.123,0.642,0.851,0.78
Cc1ccc(-c2cc(C(=O)Nc3ccc(S(=O)(=O)N4CCCCC4)cc3)[nH]n2)c(O)c1,0.453,0.939,0.973,1.09,0.967
O=C(CSc1nccn2nc(-c3ccccc3)cc12)Nc1cc(C(F)(F)F)ccc1Cl,0.845,0.896,0.973,1.08,1.4
CN1CCN(c2c3c(c(C#N)c4nc5ccccc5n24)CCC3)CC1,1.02,0.865,1.03,1.05,0.846
CCc1ccc(CNCC(O)c2ccccc2)cc1 (stereo not given),0.042,0.177,0.649,0.703,0.506
CCOc1ccc2nc(C)cc(Nc3ccc(Br)cc3)c2c1,0.152,0.407,0.828,0.851,0.818
Cc1cc(NC(=O)C2c3ccccc3C(=O)N(CC(C)C)C2c2cccs2)no1 (stereo not given),0.0387,0.0193,0.0636,0.188,0.0879
COc1ccc(CCN2C(=O)c3[nH]nc(-c4cc(Cl)c(C)cc4O)c3C2c2ccccc2F)cc1 (stereo not given),0.083,0.29,0.6,0.665,0.675
CCN(CC)CCCNc1nc(-c2ccc(Cl)cc2)nc2ccccc12,0.693,0.751,1.01,0.903,0.956
Cc1cc(N(C)C)nc(Nc2ccc(NC(=O)Nc3ccccc3)cc2)n1,0.00262,0.0266,0.138,0.0285,0
Cc1cc(Nc2ccc3ccccc3c2)n2ncnc2n1,0.567,0.521,0.755,0.79,0.626
Cc1ccc(-c2cc3c(nn2)-c2ccccc2C3=O)cc1,0.61,0.871,0.74,0.897,1.05
COc1ccc(-c2nc3cc(Cc4ccc5[nH]c(-c6ccc(OC)cc6)nc5c4)ccc3[nH]2)cc1,0.0276,0.441,0.864,0.809,0.538
CCOC(=O)C1=C(C)N=c2sc(=Cc3cc(Cl)ccc3O)c(=O)n2C1c1ccc(OC)cc1 (stereo not given),0.0559,0.0966,0.137,0.171,0.416
COc1cc(C(=O)Nc2ccc(-c3nc4ccccc4[nH]3)cc2)cc(OC)c1OC,0.0918,0.595,1.01,0.968,0.701
Cc1ccc(NC(=O)Nc2cccc(Cl)c2)cc1F,0.64,0.599,0.832,0.827,0.582

Structure (SMILES),viability index [1],viability index [2],viability index [3],viability index [4],viability index [5]
CC(C)(C)c1ccc(C(=O)Nc2c3c(nn2-c2cccc(Cl)c2)CSC3)cc1,0.469,0.508,0.825,0.747,0.701
O=C(NC1CCN(Cc2ccccc2)CC1)c1cc(-c2ccncc2)nc2ccc(Cl)cc12,0.601,0.662,1.08,0.994,0.791
CC(=O)NCCc1nc2ccccc2n1Cc1ccc(C(C)C)cc1,0.788,0.671,0.883,0.891,0.813
CCCc1c(C)nc2ccc(Br)cc2c1O,0.777,0.706,0.893,0.965,0.753
COc1ccc2nc(C)cc(Nc3ccc(Cl)cc3)c2c1,0.243,0.525,0.994,1.05,0.692
Clc1ccc2[nH]c3c(NCCCN4CCOCC4)ncnc3c2c1,0.0298,0.444,0.979,0.918,0.813
O=C(Nc1ccc(Cl)c(Cl)c1)Nc1ccc(Cl)c(Cl)c1,0.0437,0.0241,0.0353,0.0918,0.104
O=c1cc(NC2CCN(CCCc3ccccc3)CC2)c2cc(Cl)ccc2o1,0.028,0.408,0.815,0.848,0.675
Cc1ccc(N2C3c4ccccc4N(S(=O)(=O)c4ccc(C)cc4)C2c2ccccc2N3S(=O)(=O)c2ccc(C)cc2)cc1,0.687,0.77,0.928,0.93,0.978
CCOC(=O)c1cn(CC)c2cc(N3CCCCC3)c(F)cc2c1=O,0.592,0.9,0.81,0.769,0.791
COc1ccc(C(=O)C2CC2c2ccc(Cl)cc2)cc1 (stereo not given),1.01,0.968,1.03,0.93,0.558
COc1ccc(C2C(C(=O)Nc3cccc(OC)c3)c3ccccc3C(=O)N2C2CCCCC2)cc1 (stereo not given),0.0691,0.0974,0.488,0.551,0.519
CCN(CC)CCNc1ccnc2cc(Cl)ccc12,0.0376,0.295,0.789,0.726,0.626
CCn1c2c(c(=N)c3c1CCC3)CCCC2,0.441,0.795,0.957,0.962,0.701
Cc1cc(Nc2ccc(Cl)cc2)n2nc(C(F)(F)F)nc2n1,0.957,0.975,1.03,0.97,1
CCOc1c(Cl)cc(CNCC(O)c2ccccc2)cc1OC (stereo not given),0.231,0.272,0.793,0.918,0.714
COc1ccc(-c2nonc2NC(=O)c2cccc(C)c2)cc1OC,0.62,0.55,0.571,0.769,0.571
COc1ccc(-c2cc3c(nn2)-c2ccccc2C3=O)cc1,0.713,0.675,0.735,0.693,1
Clc1cc(Br)ccc1-c1ccc(CNCC2CCNCC2)o1,0.0166,0.0135,0.0099,0.0152,0.033
COc1ccc(-c2cn3c(C(=O)Nc4ccccc4Cl)c(-c4ccccc4)c4c3n2CCCC4)cc1,0.673,0.531,0.719,0.794,0.779

Structure (SMILES),viability index [1],viability index [2],viability index [3],viability index [4],viability index [5]
CC(C)(C)c1ccc2c(c1)CN(Cc1ccc(Cl)cc1)CO2,0.12,0.192,0.385,0.633,0.442
CC(=O)c1sc(NC(=O)Nc2ccc(C)cc2C)nc1C,0.271,0.455,0.673,0.801,0.714
O=C(Nc1ccc(-c2nc3cc4ccccc4cc3[nH]2)cc1)c1cccc(Br)c1,0.028,0.421,0.851,0.873,0.909
O=C(Nc1ccc(Cl)cc1C(=O)Nc1ccncc1)c1ccc(Cl)cc1Cl,0.139,0.589,0.935,0.927,0.637
CC(Oc1ccc(NC(=O)c2cccs2)cc1)C(=O)c1ccc(Cl)cc1 (stereo not given),1.02,0.883,0.727,0.854,0.974
Oc1c(CN2CCN(c3ccccc3F)CC2)cc(Br)c2cccnc12,0.0376,0.0566,0.0353,0.0253,0.026
O=C(Nc1ccsc1C(=O)NC1CCCCC1)c1ccc(F)cc1,0.93,0.729,0.965,0.933,0.945
CCOC(=O)C1CCN(C(=O)CN2C(=O)c3ccccc3C2c2c[nH]c3ccccc23)CC1 (stereo not given),1.39,0.924,1.14,1.13,1.18
CC(C)CNC(=O)c1c(N)n(CCc2ccccc2F)c2nc3ccccc3nc12,0.0398,0.139,0.662,0.687,0.769
COc1ccc(C2c3ccc4ccccc4c3Oc3ncn(CCCN(C)C)c(=N)c32)cc1 (stereo not given),0.0367,0.0483,0.0339,0.0316,0
CC(=O)c1ccc(NC(=O)CSc2nc(-c3ccccc3Cl)ns2)cc1,0.102,0.308,0.308,0.62,0.584
CCOc1ccccc1NC(=O)CN1CCN(C(=O)c2ccco2)CC1,1.06,1,1.07,0.959,1.1
c1ccc(Cn2c(N=Nc3c(Nc4ccccc4)ccc4ccccc34)nc3ccccc32)cc1,0.00884,0.0106,0.058,0.149,0.209
O=C1c2ccc3c4c(ccc(c24)C(=O)N1CCCCO)C(=O)N(CCCCO)C3=O,0.364,0.261,0.204,0.168,0.182
O=C(Nc1ccc(N2CCN(Cc3ccccc3)CC2)cc1)c1cccs1,0.941,0.866,0.795,0.875,1.15
Oc1ccccc1CN1CCN(C(c2ccccc2)c2ccccc2)CC1,0.0221,0.102,0.437,0.535,0.615
Cc1c(C)n(Cc2ccc(F)cc2)c2ccc(C(=O)NCc3ccco3)cc12,0.478,0.756,0.932,0.827,1
CCN(CC)S(=O)(=O)c1ccc(-c2csc(Nc3ccc(C)c(C)c3)n2)cc1,0.544,0.506,0.532,0.733,0.352
CCOc1cc2c(cc1OCC)C(c1cc(Cl)c(O)c(OCC)c1)NCC2 (stereo not given),0.0402,0.163,0.539,0.829,0.922
CCn1c(CN2CCN(Cc3ccccc3)CC2)nc2cc(NC(=O)c3cccs3)ccc21,0.701,0.837,0.924,0.967,1.05
